Data published in PubChem BioAssay AID743269 (The Scripps Research Institute Molecular Screening Center, 2014).
The campaign covered roughly 370,000 compounds. About 2,400 (0.65%) were called active. This is one part of a sample in which actives are shown more often than they occur. Unmarked numbers belong to inactive results.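 The calls were made as follows: active = inhibition above the screen-wide mean plus 3 SD (cut at about 13% in these data); inactive = the rest.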

System: HIV-1 integrase (with human LEDGF/p75)
Assay: blockers of LEDGF/p75-dependent integrase strand transfer – biochemical, TR-FRET, high throughput, primary screen (AID 743269);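 also: signal is the Cy5 over europium emission ratio at 671 and 618 nm; 0% = plate median of compound wells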
Conditions: TR-FRET IN-LEDGF/p75 DNA integration, Eu/Cy5; at 3.7 µM; stronger effect = higher value

SMILES | inhibition
Cc1ccnc(-n2c(C)cc(/C=C3\C(=O)NC(=S)N(C)C3=O)c2C)c1 | 1.59%
Cc1cc(C=C2C(=O)NC(=O)NC2=O)c(C)n1-c1ccncc1 | 3.8%
Cc1cc(N2CCNC[C@@H]2C)ccc1N1CC[C@H](O)C1 | 7.07%
CCN1C(=O)C(=Cc2c(C)n(CC(=O)NCC3CCCO3)c3ccccc23)C(=O)N(CC)C1=S (stereo not given) | -2.24%
COc1ccc2c(c1)[C@@]13CCCCC1[C@@H](C2)NCC3 (stereo not given in full) | -1.92%
Cc1c(C(=O)O)cccc1-n1c(C)cc(/C=C2\C(=O)NC(=O)N(c3ccc4c(c3)OCO4)C2=O)c1C | 15.4% (active)
Clc1ccc([C@@H]2CC3CCC2N3)cn1 (stereo not given in full) | 4.15%
O=C1NC(=O)N(Cc2ccco2)C(=O)/C1=C\c1ccc(-c2ccc(F)cc2)o1 | 73.2% (active)
COc1cc(Cn2c(N)c(C(=O)NCc3ccco3)c3nc4ccccc4nc32)cc(OC)c1OC | 1.57%
CO[C@H]([C@H](C)/C=C/N(C)C=O)[C@@H](C)C(=O)CC[C@H](C)[C@H](O)[C@H](C)[C@H]1OC(=O)/C=C/C(C)=C/[C@H](O)[C@H](OC)C[C@@H]2C=CC[C@@H](C[C@H](OC)[C@@]3(CO3)[C@@H](OC)C[C@@H](OC)[C@@H]1C)O2 | 0.17%
Brc1ccc2c(c1)CNCc1cnnn1-2 | 6.88%
C[N+]12CN3CN(CN(C3)C1)C2 | -0.49%
CCOc1cccc(=NC2CCCCC2)c2c(C)[nH]c(C)c12 | 36.3% (active)
COC(=O)C(O)(c1ccc(NC(=O)c2ccco2)c(OC)c1)C(F)(F)F (stereo not given) | -2.33%
CS(=O)(=O)N1CCC2CCNC2C1 (stereo not given) | -2.54%
Cc1cc(/C=C2/C(=O)NC(=O)N(Cc3ccco3)C2=O)c(C)n1-c1ccc(C(=O)O)cc1 | 86% (active)
O=P(OC1=CCCCC1)(c1ccccc1)c1ccccc1 | 6.63%
CCC(C)(O)C(=O)OC1C(=O)OC2CC3C(C)=CC(=O)C(O)C3(C)C3C4(O)OCC23C1C(C)C4O (stereo not given) | -3.3%
Cc1cccc(-n2c(O)c(C=NC34CN5CN(CN(C5)C3)C4)c(=O)[nH]c2=O)c1 | -3.72%
COc1ccc(N2C(=O)/C(=C/c3ccco3)C(=O)NC2=S)cc1 | 59.1% (active)
COP(=O)(Sc1ccccc1)C(Cc1ccccc1)NC(=O)OCc1ccccc1 (stereo not given) | 4.08%
CCN(CC)C(=O)[C@@H]1C=C2c3cccc4[nH]c(Br)c(c34)C[C@H]2N(C)C1 | 1.36%
COc1cc(OC)cc(C(=O)NCCN2CCC3(CC2)C(=O)NCN3c2ccccc2)c1 | 4.72%
O=S(=O)(c1ccccc1)N1CCC2CCNC2C1 (stereo not given) | 5.81%
Cc1ccccc1CCC[C@@H](CC1CCCCC1)CN(C)C(=O)Oc1ccccc1 | -1.47%
CCOC(=O)c1c(N)n(Cc2ccccc2)c2nc3ccccc3nc12 | 32.8% (active)
CCC(C)NC1(c2ccccc2)CCCCC1 (stereo not given) | 2.52%
O=C(N/N=C/c1c(O)n(C2CC2)c(=S)[nH]c1=O)c1ccccc1 | -7.23%
CC(C)Nc1nc(Cl)nc(NC(C)C)n1 | -1.42%
CCOC(=O)c1cccc(C2=C(CNC(=O)c3ccncc3)[C@H]3CC[C@@H](C2)N3Cc2ccccc2)c1 | -5.73%
